Measured values taken from PubChem BioAssay (NCATS).
Records with an inconclusive call do not appear. Values without a mark were called inactive. The source made the active and inactive calls. Calls come from the whole dose curve; as a rule, active = well fitted curve in the direction sought with a large enough effect; inconclusive = small, poorly fitted or top-dose-only effect, or another doubt; inactive = no such curve, though single readings can be large; an effect the other way counts as inactive or inconclusive.
% is set by controls: 0 for no effect and ±100 for the full control effect.

Molecular target: Calcium and integrin-binding protein 1 (Homo sapiens) (UniProt Q99828)
Sequence (Q99828 whole entry, looked up): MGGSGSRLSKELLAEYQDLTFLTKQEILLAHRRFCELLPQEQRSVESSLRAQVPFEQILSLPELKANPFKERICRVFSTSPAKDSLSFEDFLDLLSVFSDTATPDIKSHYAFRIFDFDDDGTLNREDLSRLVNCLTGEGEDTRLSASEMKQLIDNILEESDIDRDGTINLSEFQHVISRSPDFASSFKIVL
Assay: Primary qHTS for Identification of Calcium Integrin Binding Protein 1 (CIB1) Competitor (AID 1508620);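 note: GST tagged CIB1 binding a fluorescein labelled alphaIIb integrin peptide tracer; top concentration of the series differs between compounds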
Conditions: CIB1-GST / FITC-alphaIIb peptide fluorescence polarization; series mostly up to 57.7 µM; activity change, negative = inhibition: at the top concentration
Procedure, shortened: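 Fluorescence polarization competition: CIB1-GST (1 uM final) preincubated with compound 15 min at room temperature, then FITC-labeled alphaIIb peptide (100 nM final) added for another 15 min. Polarization read at Ex 480/Em 540.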
With O=C(O)[C@H](CC(=O)N1C[C@@H]2CCCC[C@H]2C1)Cc1ccccc1 the “activity change, negative = inhibition” value was 5.48%. With C[C@@]12C(=O)OC(=O)[C@@]1(C)C1CCC2O1 the “activity change, negative = inhibition” value was 0.934%. With CC(=O)NCC(=O)N1[C@H]2CC[C@H]1c1cc(Nc3ncc(C(F)(F)F)c(NC4CCC4)n3)ccc12 the “activity change, negative = inhibition” value was -1.4%. For CC(=O)C1=C(O)C=C2Oc3c(C(C)=O)c(O)c(C)c(O)c3C2(C)C1=O (stereo not given), the “activity change, negative = inhibition” value was -2.92%. For Nc1ncn([C@@H]2O[C@H](CO)[C@@H](O)[C@@H]2O)c(=O)n1, the “activity change, negative = inhibition” value was 1.75%. In the case of COC(=O)[C@@H]1CC2=CC(=O)CC[C@]2(C)[C@@]23O[C@@H]2C[C@@]2(C)[C@H](CC[C@@]24CCC(=O)O4)[C@@H]13, the “activity change, negative = inhibition” value is reported as 3.49%. In the case of COc1cc(OC)c(NC(=O)Nc2cc(C)on2)cc1Cl, the “activity change, negative = inhibition” value is reported as -3.3%. For CCc1cc(C(C)=NOCc2ccc(C3CCCCC3)c(C(F)(F)F)c2)ccc1CN1CC(C(=O)O)C1, the “activity change, negative = inhibition” value was -2.11%. In the case of O=C(Nc1cccc(Nc2ncc(Br)c(NCCc3cnc[nH]3)n2)c1)N1CCCC1, the “activity change, negative = inhibition” value is reported as -3.41%. For O=C1NC(=O)C(=Cc2ccc3nccc(-c4ccncc4)c3c2)S1, the “activity change, negative = inhibition” value was -6.25%. For C[C@@H]1[C@H](C)CC[C@]2(C(=O)O)CC[C@]3(C)C(=CC[C@@H]4[C@@]5(C)C[C@@H](O)[C@H](O)[C@@](C)(CO)[C@H]5CC[C@]43C)[C@@H]12, the “activity change, negative = inhibition” value was -2.97%. With CC(=O)N[C@H]1[C@@H]([C@H](O)[C@H](O)CO)OC(C(=O)O)=C[C@@H]1N=C(N)N the “activity change, negative = inhibition” value was 3.99%. With COc1cc2c(Nc3ccc(Cl)c(Cl)c3F)ncnc2cc1OCC1C[C@@H]2CN(C)C[C@H]2C1 the “activity change, negative = inhibition” value was -2.34%. With COc1cc([C@@H]2c3cc4c(cc3[C@H](O)[C@H]3COC(=O)[C@@H]23)OCO4)cc(OC)c1OC the “activity change, negative = inhibition” value was 0.0907%. For c1coc(CNc2ncnc3nc[nH]c23)c1, the “activity change, negative = inhibition” value was 5.52%. With O=C(NCc1ccccc1)[C@H](Cc1ccccc1)NC(=O)[C@@H]1O[C@@H]1C(=O)NCCc1ccc(O)cc1 the “activity change, negative = inhibition” value was 0.344%. For COC(=O)C=CC(=O)OC, the “activity change, negative = inhibition” value was 0.244%. With CN(C)c1ccc2cc(C(=O)N[C@@H](CCCN=C(N)CCl)C(=O)NCc3ccccc3)ccc2c1 the “activity change, negative = inhibition” value was -16.4%. For CCN(C(=O)c1c(O)c2c(Cl)cccc2n(C)c1=O)c1ccccc1, the “activity change, negative = inhibition” value was -0.764%. With CCCCCN=C(N)NN=Cc1c[nH]c2ccc(OC)cc12 the “activity change, negative = inhibition” value was -3%. In the case of C=CC[C@@H]1C=C(C)C[C@H](C)C[C@H](OC)[C@H]2O[C@@](O)(C(=O)C(=O)N3CCCC[C@H]3C(=O)O[C@H](C(C)=C[C@@H]3CC[C@H](O)[C@H](OC)C3)[C@@H](C)[C@@H](O)CC1=O)[C@@H](C)C[C@@H]2OC, the “activity change, negative = inhibition” value is reported as 1.15%. In the case of CC1(C)[C@H](O[C@H]2O[C@H](C(=O)O)[C@@H](O)[C@H](O)[C@H]2O[C@@H]2O[C@H](C(=O)O)[C@@H](O)[C@H](O)[C@H]2O)CC[C@@]2(C)[C@H]1CC[C@]1(C)[C@H]2C(=O)C=C2[C@H]3C[C@@](C)(C(=O)O)CC[C@]3(C)CC[C@]21C, the “activity change, negative = inhibition” value is reported as 0.44%. In the case of CCCCCCCN(CC)CCCC(O)c1ccc(NS(C)(=O)=O)cc1 (stereo not given), the “activity change, negative = inhibition” value is reported as 0.286%. With CCCCCCCCCCCC(CC1OC(=O)C1CCCCCC)OC(=O)C(CC(C)C)NC=O (stereo not given) the “activity change, negative = inhibition” value was -3.21%. With CC(=O)ON=C1C(c2c(O)[nH]c3cc(Br)ccc23)=Nc2ccccc21 the “activity change, negative = inhibition” value was 1.25%. With COc1ccc(C(C)=O)c(O)c1 the “activity change, negative = inhibition” value was 2.61%. For CC(Cc1ccc(O)c(O)c1)(NN)C(=O)O (stereo not given), the “activity change, negative = inhibition” value was -2.34%. In the case of CCC[C@H]1C[C@H](C(=O)N[C@@H]([C@@H]2O[C@@H](SC)[C@@H](O)[C@@H](O)[C@@H]2O)[C@H](C)Cl)N(C)C1, the “activity change, negative = inhibition” value is reported as -4.82% [at 114 µM]. For CC(C=CC1=C(C)CCCC1(C)C)=CC=CC(C)=CC(=O)Nc1ccc(O)cc1, the “activity change, negative = inhibition” value was -4.41% [at 114 µM]. With COc1cc(CCc2cc(NC(=O)c3ccc(N4C[C@@H](C)N[C@@H](C)C4)cc3)n[nH]2)cc(OC)c1 the Potency was “inactive”. For CS[C@H]1SC[C@@H]2C(=O)N(C)[C@H](C(C)C)C(=O)OC[C@H](NC(=O)c3cnc4ccccc4n3)C(=O)N[C@H](C)C(=O)N(C)[C@@H]1C(=O)N(C)[C@H](C(C)C)C(=O)OC[C@H](NC(=O)c1cnc3ccccc3n1)C(=O)N[C@H](C)C(=O)N2C, the “activity change, negative = inhibition” value was -1.25%. With Nc1nc2c(c(=O)[nH]1)N(C=O)[C@H](CNc1ccc(C(=O)N[C@@H](CCC(=O)O)C(=O)O)cc1)CN2 the “activity change, negative = inhibition” value was -0.441%. For O=C(CCCCCCC(=O)Nc1cccnc1)NO, the “activity change, negative = inhibition” value was -1.38%. In the case of Cc1cc(C(=O)NOCCO)c(Nc2ccc(I)cc2F)n(C)c1=O, the “activity change, negative = inhibition” value is reported as 3.7%. With N#Cc1ccc(COC[C@H]2O[C@@H](n3c(NCc4ccc(Cl)c(Cl)c4)nc4c(N)ncnc43)[C@@H](O)[C@@H]2O)cc1 the “activity change, negative = inhibition” value was 0.42%. With CC(C(C)N1CC(=O)NC(=O)C1)N1CC(=O)NC(=O)C1 (stereo not given) the “activity change, negative = inhibition” value was -3.32%. For CC(C)(O)Cn1c(NC(=O)c2ccc(-c3cn[nH]c3)s2)nc2cc(CN3CCOCC3)ccc21, the “activity change, negative = inhibition” value was -18%. For O=c1[nH]c(=O)n([C@H]2C[C@@H](O)[C@@H](CO)O2)cc1F, the “activity change, negative = inhibition” value was -1.71%.

Tested on: not listed separately
Assay: Primary qHTS for small molecule stabilizers of the endoplasmic reticulum resident proteome: Secreted ER Calcium Modulated Protein (SERCaMP) assay (AID 1508630)
Conditions: SH-SY5Y GLuc-SERCaMP (Gaussia luciferase released on ER calcium loss) secretion, thapsigargin, luminescence; series mostly up to 38.4 µM; activity change, negative = inhibition: at the top concentration
Procedure, shortened: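 The SH-SY5Y reporter protocol was run at 3 concentrations up to 38.3 uM (primary) or 11 concentrations (follow-up): 16 h compound, 100 nM thapsigargin for 4 h, then extracellular luciferase luminescence.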
For O=C(O)[C@H](CC(=O)N1C[C@@H]2CCCC[C@H]2C1)Cc1ccccc1, the “activity change, negative = inhibition” value was 213%. For C[C@@]12C(=O)OC(=O)[C@@]1(C)C1CCC2O1, the “activity change, negative = inhibition” value was 70.1%. For CC(=O)NCC(=O)N1[C@H]2CC[C@H]1c1cc(Nc3ncc(C(F)(F)F)c(NC4CCC4)n3)ccc12, the “activity change, negative = inhibition” value was 200%. For CC(=O)C1=C(O)C=C2Oc3c(C(C)=O)c(O)c(C)c(O)c3C2(C)C1=O (stereo not given), the “activity change, negative = inhibition” value was 21.9%. For Nc1ncn([C@@H]2O[C@H](CO)[C@@H](O)[C@@H]2O)c(=O)n1, the “activity change, negative = inhibition” value was 71.7%. With COC(=O)[C@@H]1CC2=CC(=O)CC[C@]2(C)[C@@]23O[C@@H]2C[C@@]2(C)[C@H](CC[C@@]24CCC(=O)O4)[C@@H]13 the “activity change, negative = inhibition” value was 0.826%. In the case of COc1cc(OC)c(NC(=O)Nc2cc(C)on2)cc1Cl, the “activity change, negative = inhibition” value is reported as 28.6%. In the case of CCc1cc(C(C)=NOCc2ccc(C3CCCCC3)c(C(F)(F)F)c2)ccc1CN1CC(C(=O)O)C1, the “activity change, negative = inhibition” value is reported as -50.8%. In the case of O=C(Nc1cccc(Nc2ncc(Br)c(NCCc3cnc[nH]3)n2)c1)N1CCCC1, the “activity change, negative = inhibition” value is reported as 27.5%. For O=C1NC(=O)C(=Cc2ccc3nccc(-c4ccncc4)c3c2)S1, the “activity change, negative = inhibition” value was 310%. With C[C@@H]1[C@H](C)CC[C@]2(C(=O)O)CC[C@]3(C)C(=CC[C@@H]4[C@@]5(C)C[C@@H](O)[C@H](O)[C@@](C)(CO)[C@H]5CC[C@]43C)[C@@H]12 the “activity change, negative = inhibition” value was -4.73%. With CC(=O)N[C@H]1[C@@H]([C@H](O)[C@H](O)CO)OC(C(=O)O)=C[C@@H]1N=C(N)N the “activity change, negative = inhibition” value was 0%. For COc1cc2c(Nc3ccc(Cl)c(Cl)c3F)ncnc2cc1OCC1C[C@@H]2CN(C)C[C@H]2C1, the “activity change, negative = inhibition” value was 316%. In the case of COc1cc([C@@H]2c3cc4c(cc3[C@H](O)[C@H]3COC(=O)[C@@H]23)OCO4)cc(OC)c1OC, the “activity change, negative = inhibition” value is reported as 0%. In the case of c1coc(CNc2ncnc3nc[nH]c23)c1, the “activity change, negative = inhibition” value is reported as 69.2%. In the case of O=C(NCc1ccccc1)[C@H](Cc1ccccc1)NC(=O)[C@@H]1O[C@@H]1C(=O)NCCc1ccc(O)cc1, the “activity change, negative = inhibition” value is reported as 121%. In the case of COC(=O)C=CC(=O)OC, the “activity change, negative = inhibition” value is reported as 140%. In the case of CCN(C(=O)c1c(O)c2c(Cl)cccc2n(C)c1=O)c1ccccc1, the “activity change, negative = inhibition” value is reported as -18.9%. With CCCCCN=C(N)NN=Cc1c[nH]c2ccc(OC)cc12 the “activity change, negative = inhibition” value was 206%. For CCCCCCCN(CC)CCCC(O)c1ccc(NS(C)(=O)=O)cc1 (stereo not given), the “activity change, negative = inhibition” value was 0%. In the case of COc1ccc(C(C)=O)c(O)c1, the “activity change, negative = inhibition” value is reported as 134%. With CC(Cc1ccc(O)c(O)c1)(NN)C(=O)O (stereo not given) the “activity change, negative = inhibition” value was -3.85%. With CCC[C@H]1C[C@H](C(=O)N[C@@H]([C@@H]2O[C@@H](SC)[C@@H](O)[C@@H](O)[C@@H]2O)[C@H](C)Cl)N(C)C1 the “activity change, negative = inhibition” value was 14.1%. In the case of COc1cc(CCc2cc(NC(=O)c3ccc(N4C[C@@H](C)N[C@@H](C)C4)cc3)n[nH]2)cc(OC)c1, the “activity change, negative = inhibition” value is reported as 143%. In the case of CS[C@H]1SC[C@@H]2C(=O)N(C)[C@H](C(C)C)C(=O)OC[C@H](NC(=O)c3cnc4ccccc4n3)C(=O)N[C@H](C)C(=O)N(C)[C@@H]1C(=O)N(C)[C@H](C(C)C)C(=O)OC[C@H](NC(=O)c1cnc3ccccc3n1)C(=O)N[C@H](C)C(=O)N2C, the “activity change, negative = inhibition” value is reported as 188%. With Nc1nc2c(c(=O)[nH]1)N(C=O)[C@H](CNc1ccc(C(=O)N[C@@H](CCC(=O)O)C(=O)O)cc1)CN2 the “activity change, negative = inhibition” value was 48.2%. With O=C(CCCCCCC(=O)Nc1cccnc1)NO the “activity change, negative = inhibition” value was 168%. With Cc1cc(C(=O)NOCCO)c(Nc2ccc(I)cc2F)n(C)c1=O the “activity change, negative = inhibition” value was 82.1%. With N#Cc1ccc(COC[C@H]2O[C@@H](n3c(NCc4ccc(Cl)c(Cl)c4)nc4c(N)ncnc43)[C@@H](O)[C@@H]2O)cc1 the “activity change, negative = inhibition” value was 0%. For CC(C(C)N1CC(=O)NC(=O)C1)N1CC(=O)NC(=O)C1 (stereo not given), the “activity change, negative = inhibition” value was -30.7%. In the case of CC(C)(O)Cn1c(NC(=O)c2ccc(-c3cn[nH]c3)s2)nc2cc(CN3CCOCC3)ccc21, the “activity change, negative = inhibition” value is reported as 222%. In the case of O=c1[nH]c(=O)n([C@H]2C[C@@H](O)[C@@H](CO)O2)cc1F, the “activity change, negative = inhibition” value is reported as 69.1%.
